High-throughput results (PubChem)
TDP1 cell noCPT – qHTS for Inhibitors of human tyrosyl-DNA phosphodiesterase 1 (TDP1): qHTS in cells in absence of CPT; DT40 Tdp1-/- hTDP1 cells, no CPT, ATP luminescence, 48 h; Potency, µM (titrated, usually from 46.2 µM), for inactives: top-dose activity change, negative = growth inhibition, hits mostly inhibitors; 420,000 tested, 15% active; AID 686978, 2013; further: potency means the concentration at half of the fitted maximal effect; nearly all actives have a fitted effect of over 55% in size
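No-CPT arm: Tdp1-/-;hTDP1 DT40 cells (400/well) plus compounds, incubated ≥48 hr at 37 °C. Readout CellTiter-Glo luminescence.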
VP16 counter – VP16 counterscreen qHTS for inhibitors of ROR gamma transcriptional activity. Drosophila S2 Gal4-VP16 UAS-luciferase, luminescence, 20 h. AID 2546, 2010. 310,000 tested, 3.5% active. Potency, µM (highest dose often 53.6 µM), for the others: at the top dose activity, negative = inhibition, hits mostly inhibitors;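 further: Gal4-VP16 expression switched on by copper sulfate through the metallothionein promoter; potency means the concentration at half of the fitted maximal effect; nearly all actives have a fitted effect of over 50% in size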
RORgamma inh – qHTS for inhibitors of ROR gamma transcriptional activity; 310,000 tested, 5.4% active; Nuclear receptor ROR-gamma (Mus musculus), P51450; Potency, µM (doses to about 53.6 µM), inactives show at the highest dose activity change, negative = inhibition, hits mostly inhibitors; Drosophila S2 Gal4-RORgamma UAS-luciferase reporter, 20 h; further: potency means the concentration at half of the fitted maximal effect; nearly all actives have a fitted effect of over 60% in size
Target sequence (P51450 whole entry, looked up, the tested form may be a part): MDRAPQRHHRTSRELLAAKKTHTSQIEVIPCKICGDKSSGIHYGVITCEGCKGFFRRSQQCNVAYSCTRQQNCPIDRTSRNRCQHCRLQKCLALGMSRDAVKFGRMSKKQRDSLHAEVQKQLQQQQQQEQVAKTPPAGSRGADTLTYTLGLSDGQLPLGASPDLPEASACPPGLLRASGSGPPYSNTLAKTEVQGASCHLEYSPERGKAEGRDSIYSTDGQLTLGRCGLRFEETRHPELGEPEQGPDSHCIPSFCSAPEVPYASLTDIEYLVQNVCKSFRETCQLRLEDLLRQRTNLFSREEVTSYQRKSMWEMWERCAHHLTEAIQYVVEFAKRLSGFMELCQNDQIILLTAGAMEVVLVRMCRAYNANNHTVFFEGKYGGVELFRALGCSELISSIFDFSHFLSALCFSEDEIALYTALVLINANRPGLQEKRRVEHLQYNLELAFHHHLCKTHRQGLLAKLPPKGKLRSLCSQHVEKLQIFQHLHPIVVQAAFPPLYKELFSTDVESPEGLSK
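Using a luciferase readout, inhibitors were identified by reduced reporter activity in Drosophila cells coexpressing a copper-inducible Gal4–ROR gamma fusion and UAS-driven Photinus luciferase, incubated 20 hr after 700 uM copper sulfate.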
DT40 TDP1 CPT – qHTS for Inhibitors of human tyrosyl-DNA phosphodiesterase 1 (TDP1): qHTS in cells in presence of CPT; AID 686979, 2013; chicken DT40 Tdp1-/-;hTDP1 cells + 20 nM CPT, ATP luminescence, 48 h; Potency, µM (series often up to 46.2 µM), inactives show at the highest dose activity change, negative = growth inhibition, usual class: inhibitors; 420,000 tested, 12% active; further: potency means the concentration at half of the fitted maximal effect; nearly all actives have a fitted effect of over 55% in size
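Cell growth measured by CellTiter-Glo luminescence after a minimum 48 h, 37 C compound exposure with 20 nM CPT in Tdp1-knockout DT40 cells stably expressing hTDP1, seeded 400/well; qHTS titration format.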
ELG1 repair inh – qHTS screen for small molecules that inhibit ELG1-dependent DNA repair in human embryonic kidney (HEK293T) cells expressing luciferase-tagged ELG1 | HEK293T ELG1-luciferase reporter, luminescence, 16 h; DNA damage induced by 5-fluorouridine | Potency, µM (titrated, usually from 46.1 µM), inactives show top-dose activity change, negative = inhibition, usual class: inhibitors | 330,000 tested, 2.3% active | AID 504467, 2011; further: potency means the concentration at half of the fitted maximal effect; nearly all actives have a fitted effect of over 55% in size
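Reporter activity after DNA damage by 5-fluorouridine is monitored. Compound-treated cells incubate 16 hr at 37 °C, then ONE-Glo is added for 30 min before luminescence reading.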
IL-1B inflam inh – qHTS for Inhibitors of Inflammasome Signaling: IL-1-beta AlphaLISA Primary Screen. 360,000 tested, 4.7% active. activity change, % at 57.5 µM. THP-1 LPS/ATP IL-1B secretion, AlphaLISA, 16 h; active compounds read low; in the data active means activity change below about -50%; inconclusive means mostly about -30% to -49%
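THP-1 cells pretreated 1 hr with compounds (up to 57.5 uM final), then stimulated with LPS (250 ng/mL final) plus ATP (1.25 mM final); secreted IL-1B measured by AlphaLISA after 16 hr, decreased signal indicating inhibition.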
The depositor's hits bear a star; i = inactive; u = inconclusive; x = not tested or not shown; [ ] = dose if it differs, or a comment. Sampled rows, rich in hits. Any-hit rate of the full collection: about 21%. Unless noted, the call rests on the fitted dose curve; in most records, active means well fitted curve in the direction sought with a large enough effect; inconclusive means small, poorly fitted or top-dose-only effect, or another doubt; inactive means no such curve, though single readings can be large; an effect the other way counts as inactive or inconclusive. On the % scale 0 is the no-effect control and ±100 the full control effect.

SMILES | TDP1 cell noCPT | VP16 counter | RORgamma inh | DT40 TDP1 CPT | ELG1 repair inh | IL-1B inflam inh
CNC(=O)C12CC3CC(C1)CC(c1ccc(C)cc1)(C3)C2 | -24% | 3% | -21%[1.91 µM] | -11% | -1% | 4
Cc1cccc(-n2ncc3c2CCCC3NC(=O)C2CCOCC2)c1C (stereo not given) | 15µM* | u | u | u | u | i
CCC(=O)NC(Cc1ccccc1)c1nc2ccccc2[nH]1 (stereo not given) | 0% | -4% | -34% | 7% | 13% | -4
CCCn1c(=S)[nH]c2cc(C(=O)N3CCN(C)CC3)ccc2c1=O | -23% | x | x | -17% | x | 39
O=C1CCCc2ccccc2N1Cc1ccc(F)cc1 | u | 1% | 4% | 12µM* | 0% | 4
COc1ccc(S(=O)(=O)N2CCN(C(=O)c3c(C)nn(-c4ccccc4)c3Cl)CC2)cc1 | 23µM* | -4% | 12% | u | u | -11
CC(C)c1ccc(NC(=O)c2cccc(Br)c2)cc1 | u | -6% | -3% | -26% | u | -52*
Cc1ccc2c(c1)Cc1c(nc(-c3ccc(F)cc3)nc1SCC(=O)N1CCCCC1)O2 | -5% | x | x | 6% | x | x
CCN1CCN(C(=O)/C=C/c2ccc(C(C)C)cc2)CC1 | -26% | x | x | -2% | x | -3
COc1cc2c(cc1OC)CN(C(=O)COc1ccccc1C#N)CC2 | 12µM* | 6% | 10% | 21µM* | u | -74*
CC1(C)SC(=S)N(/N=C/c2ccccc2)C1N(O)C(=O)Nc1ccc([N+](=O)[O-])cc1 (stereo not given) | 18µM* | 3.5µM* | u | 16µM* | 5% | u
C[C@H]1C[C@@H]2[C@@H]([C@@H](O)C[C@@]3(C)[C@H]2CC[C@]3(O)C(=O)CO)[C@@]2(C)C=CC(=O)C=C12 | x | -5%[17 µM] | -15%[2.98 µM] | x | x | x
CCOc1ccc(S(=O)(=O)c2c(C(=O)c3ccc(C)c(C)c3)cnc3ccccc23)cc1 | 15µM* | x | x | 16µM* | x | x
CCN(C(=O)COC(=O)CCc1ccc(OC)cc1)c1c(N)n(Cc2ccccc2)c(=O)[nH]c1=O | -23% | x | x | -25% | -10% | -2
CC1CCN(c2oc(-c3cccs3)nc2S(=O)(=O)c2ccc(Cl)cc2)CC1 | 13µM* | x | x | u | x | x
Cc1cc2nc(C3CCCN(C(=S)Nc4ccccc4)C3)[nH]c2cc1C (stereo not given) | u | u | 13µM* | u | 18% | 60
O=C(NC1CC1)c1scc2c1OCCO2 | -9% | 0% | 2% | -15% | 16µM* | 6
Cc1noc(C)c1C(=O)N1CCC1(C)C(=O)NS(=O)(=O)c1cccc(OC(F)F)c1 (stereo not given) | 4% | x | x | 13% | x | 1
O=C(Nc1ccc(F)cc1)C(c1cc2ccccc2o1)N1CCN(c2ccncc2)CC1 (stereo not given) | 23µM* | x | x | 21µM* | x | u
O=C(Nc1ccn(-c2ccccc2)n1)c1ccc(Cl)cc1 | -25% | 1% | 3% | -17% | u | 0
O=C(COc1ccccc1F)N/N=C1\CCCc2ccccc21 | u | u | 4µM* | u | u | -4
Cn1c(SCC(=O)Nc2ccccc2)nc2c([nH]c3ccccc32)c1=O | u | 13µM* | u | u | 0% | 25
CCOC(=O)c1cc2c(ccn2-c2ccc(F)cc2)n1CC(=O)N(CC)CC | 23µM* | -5% | 41% | u | u | u
CN(Cc1ccc(Cl)cc1Cl)C(=O)CCNC(=O)c1ccco1 | -22% | x | x | -10% | 4% | 11
O=C(NCc1ccc2c(c1)OCO2)c1cc2n(n1)C(C(F)(F)F)CC(c1ccc3c(c1)OCO3)N2 (stereo not given) | -14% | 6% | u | u | u | 0
SMILES | TDP1 cell noCPT | VP16 counter | RORgamma inh | DT40 TDP1 CPT | ELG1 repair inh | IL-1B inflam inh
Cc1onc(-c2ccccc2)c1-c1nnc(CN2CCN(S(=O)(=O)c3ccccc3F)CC2)o1 | u | x | x | 21µM* | u | -7
CCCCOc1ccc(N2C(=O)CC(NCc3ccncc3)C2=O)cc1 (stereo not given) | -8% | u | u | -13% | -11% | -4
O=C(c1sc2cc([N+](=O)[O-])ccc2c1Cl)N1CCCCC1 | u | u | 45% | -2% | 6% | u
O=C(Cc1ccc(S(=O)(=O)N2CCOCC2)s1)N1CCN(S(=O)(=O)c2ccccc2F)CC1 | -16% | x | x | -29% | x | -16
COCCCNC(=O)c1cc2c(-c3cccc(OC)c3)nn(C)c2s1 | u | -14% | 13% | u | 12µM* | -2
C/C(=N\NC(=O)CCC(=O)Nc1ccc(C)c(C)c1)C1CC1 | 14% | 1% | 6% | 12% | 0% | -8
O=C1NC[C@H](CCCCN2C[C@H](Cc3ccccc3)N(Cc3ccccc3)C(=O)C2=O)N(CCc2ccccc2)C1=O | u | x | x | u | x | -8
CCOc1ccccc1N(C(=O)c1snc(C(N)=O)c1N)C(C(=O)NCCC(C)C)c1ccco1 (stereo not given) | 21µM* | -3% | 7% | u | -21% | -11
COc1ccc([C@H]2CC(=O)C=C(c3ccc(Br)c4ccccc34)C2)cc1 | -2% | x | x | -4% | -8% | -5
c1ccc(CCn2nnc3ccccc32)cc1 | u | -6% | 17% | u | u | 3
CCCc1cc(=O)[nH]c(Nc2ccc(Cl)cc2)n1 | 16µM* | 2% | 41% | u | u | -76*
CCCCn1nnnc1C1(C)CCC(=O)N1CC1CCCCC1 (stereo not given) | -19% | x | x | -17% | x | 34
CC(C)C[C@H]1CN([C@@H](CC(C)C)CN2CCCC2CN2C(=S)NC[C@@H]2Cc2ccccc2)C(=S)N1CC1CCCCC1 (stereo not given in full) | u | x | x | 16µM* | x | -7
Cc1ccc(-n2c(C)c3c(C)nnc(C)c3c2C)cc1N | u | -12%[10 µM] | -18% | 21µM* | 4% | 18
N#C/C(=C(/O)CCl)c1nc2ccccc2[nH]1 | 5.2µM* | 10µM* | 5µM* | 2.6µM* | -12% | -95*
CC1(C)C=Cc2cc(-c3coc4cc(O)cc(O)c4c3=O)cc(O)c2O1 | u | x | x | u | x | 4
OCCN(CCO)c1ccc2ccccc2c1 | 2% | 0% | -2% | -23% | 5% | 18
O=C(CCS(=O)(=O)c1ccc(Br)cc1)N1CCN(c2ccc(F)cc2)CC1 | 16µM* | 2% | 30% | u | -1% | -9
